High-throughput results (PubChem)
This is a sample that favours compounds with a hit; in the whole collection about 21% have one here.
CYP2C9 inh: blockers of cytochrome P450 2C9 activity – biochemical, luminescence, ADME assay, primary screen | inhibition, % at 5 µM | AID 777, 2007 | P11712 | 96,000 tested, 20% active | CYP2C9 Supersomes, luciferin-H conversion;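 active = blocking of liver enzyme CYP2C9 beyond about 50% at 5 µM, limit read from the data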
Target sequence (P11712 whole entry, looked up): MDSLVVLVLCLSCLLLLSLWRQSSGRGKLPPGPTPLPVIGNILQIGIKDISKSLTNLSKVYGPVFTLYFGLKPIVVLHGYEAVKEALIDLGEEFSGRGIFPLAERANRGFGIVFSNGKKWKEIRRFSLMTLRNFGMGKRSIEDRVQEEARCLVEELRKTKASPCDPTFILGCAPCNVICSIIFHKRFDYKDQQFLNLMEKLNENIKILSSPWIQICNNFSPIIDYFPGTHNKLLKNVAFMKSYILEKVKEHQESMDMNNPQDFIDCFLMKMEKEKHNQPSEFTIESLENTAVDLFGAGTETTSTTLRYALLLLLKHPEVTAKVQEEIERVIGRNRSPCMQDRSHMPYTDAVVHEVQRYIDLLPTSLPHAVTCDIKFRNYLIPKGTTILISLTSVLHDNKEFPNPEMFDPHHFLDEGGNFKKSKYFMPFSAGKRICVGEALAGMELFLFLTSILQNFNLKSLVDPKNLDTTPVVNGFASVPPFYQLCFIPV
CYP2C19 inhib: blockers of cytochrome P450 2C19 activity – biochemical, luminescence, ADME assay, primary screen; P33261; CYP2C19 Supersomes, luciferin-H EGE luminescence, 30 min; inhibition, % at 5 µM; 96,000 tested, 21% active; AID 778, 2007;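 active = CYP2C19 inhibition above a set limit at 5 µM in the primary screen, cut at about 50% in these data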;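 note: plate controls were negative control wells for no effect and 2.5 mM tranylcypromine positive control for full effect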
CYP2C9 act: human CYP2C9 activators, primary screen, biochemical, luminescence; recombinant CYP2C9, luciferin-H conversion; hits give high values; factor 1 = untreated enzyme, 0 = blocked; activation factor at 5 µM; AID 1024, 2008; 96,000 tested, 1.4% active; Cytochrome P450 2C9 (Homo sapiens), P11712;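 active = activation factor of 2 or more for CYP2C9 at a 5 µM dose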;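 note: 0 = sulfaphenazole-blocked wells and 1 = vehicle-only wells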
MRP resist rev: reversal of MRP1-mediated doxorubicin resistance, primary screen, H69AR cells, doxorubicin co-treatment. AID 602, 2007. differential viability (reversal), % at 10 µM. 85,000 tested, 0.04% active. H69AR cells + 2 uM doxorubicin, CellTiter-Glo, 72 h;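 active = viability drop by adding the cancer drug above about 55%, with treated viability meeting a 40% cutoff, limit read from the data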;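 note: viability without doxorubicin minus viability with 2 µM doxorubicin for each compound; larger differential means the compound sensitizes cells more to doxorubicin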
MRP1 act: H69AR viability gain despite doxorubicin, primary screen, MRP-1 activator project, H69AR cells, CellTiter-Glo | viability rescue | viability increase, % at 10 µM | AID 799, 2007 | 140,000 tested, 0.61% active;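 active = viability gain under doxorubicin at or above a set limit, the compound median plus 3 SD, cut at about 4.7% in these data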;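 note: MRP-1 overexpressing cells given doxorubicin 25 µM after compound pretreatment; 18-22 h compound pretreatment then 72 h with doxorubicin before readout; 0% = doxorubicin-only wells and 100% = vehicle-treated cells without doxorubicin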
CYP2C19 act: human CYP2C19 activators, primary screen, biochemical, luminescence. 96,000 tested, under 10 active. recombinant CYP2C19, luciferin-H EGE luminescence; hits give high values; 0 = fully inhibited enzyme, 1 = untreated enzyme. activation factor at 5 µM. Cytochrome P450 2C19 (Homo sapiens), P33261;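 active = activation factor of at least 2 at 5 µM in the primary screen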;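 note: 0 = wells with 2.5 mM tranylcypromine and 1 = vehicle-only wells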
* hit, by the source's call; / = no result given.

SMILES | CYP2C9 inh | CYP2C19 inhib | CYP2C9 act | MRP resist rev | MRP1 act | CYP2C19 act
O=C(NCC1CC1)c1ccc(Nc2nc3ccc(Br)cc3[nH]2)cc1 | 69* | 32 | 0.3 | / | -6 | 0.7
CC1CCc2cc(F)ccc2N1C(=O)CSc1nnc2c(n1)[nH]c1ccc(F)cc12 (stereo unspecified) | 57* | 77* | 0.4 | / | -2 | 0.2
COC(=O)c1cc(Br)c(=O)n(-c2ccccn2)c1 | -2 | -4 | 1 | -9 | 1 | 1
Cc1ccc(CSC2=NCCN2C(=O)C2CC2)cc1 | 19 | 92* | 0.8 | 1 | 1 | 0.1
COc1ccc(N(Cc2ccco2)C(=O)c2ccccc2F)cc1OC | 80* | 71* | 0.2 | -4 | -2 | 0.3
Cc1nc2cc(-c3ccccc3)nn2c(C)c1CCC(=O)NC(C)c1ccc2c(c1)OCCO2 (stereo unspecified) | / | / | / | / | 0 | /
CCOC(=O)C1CCCN(C(=O)c2cc3c(C)nc4ccccc4c3o2)C1 (stereo unspecified) | -2 | 22 | 1 | 27 | 0 | 0.8
COC(=O)C1=C(C)NC(=O)CC1c1ccc(F)c(Br)c1 (stereo unspecified) | 27 | 51* | 0.7 | -1 | -3 | 0.5
COc1ccc(C)cc1Nc1cc(C)nc2ncnn12 | / | / | / | 4 | 0 | /
COc1cc(OC)cc(-c2nc3ccccc3s2)c1 | 19 | 2 | 0.8 | -13 | -2 | 1
COc1ccccc1N(CC(=O)Nc1ccc(S(=O)(=O)N2CCCCC2)cc1)S(C)(=O)=O | / | / | / | -18 | -4 | /
COc1ccccc1S(=O)Cc1ccc(C(=O)NCCc2ccc(Cl)cc2)o1 (stereo unspecified) | 65* | 62* | 0.4 | 5 | 2 | 0.4
O=C(Cc1cccs1)Nc1cccc(-c2nc3cc4ccccc4cc3[nH]2)c1 | / | / | / | / | -5 | /
Cc1ccc(C)c(OCCn2cc(/C=C(/C#N)C(=O)NCC3CCCO3)c3ccccc32)c1 (stereo unspecified) | / | / | / | / | 2 | /
O=C(c1ccc(N2C(=O)CCC2=O)cc1)N1CCN(c2ccccc2)CC1 | 23 | 2 | 0.8 | -8 | -1 | 1
COc1cccc(CC2CC(=O)N(CCc3ccc4c(c3)OCO4)C2=O)c1 (stereo unspecified) | 47 | 96* | 0.5 | 5 | -1 | 0
O=c1c2ccccc2nc(-c2ccc(Br)cc2)n1Cc1ccccc1 | 83* | 36 | 0.2 | / | -3 | 0.6
O=C(Cc1cccs1)Nc1cccnc1 | 6 | 7 | 0.9 | / | -2 | 0.9
Cc1cc(C)c(C)c(S(=O)(=O)N2CCC(C(=O)Nc3ccccc3N3CCOCC3)CC2)c1C | / | / | / | / | -5 | /
COC(=O)C1=C(C)NC(=O)CC1c1ccccc1F (stereo unspecified) | 32 | 26 | 0.7 | -17 | -1 | 0.7
Cc1nc(NNC(=O)c2ccc(Cl)cc2Cl)cc(-c2ccccc2)n1 | 51* | -8 | 0.5 | 8 | 0 | 1.1
Cn1cc(/C=C(\C#N)C(=O)Nc2ncc(Cc3ccc(Cl)cc3)s2)c2ccccc21 | / | / | / | / | -2 | /
O=C(NC(=S)Nc1c(Cl)ccc2nsnc12)c1ccco1 | / | / | / | / | -4 | /
Oc1cccc(-c2nc3ccc4ccccc4c3c3c2CCC3)c1 | 37 | 20 | 0.6 | / | -3 | 0.8
CCCCCCCOC(=O)C1=C(C)Nc2ncnn2C1c1cccs1 (stereo unspecified) | 64* | 74* | 0.4 | 2 | 2 | 0.3
SMILES | CYP2C9 inh | CYP2C19 inhib | CYP2C9 act | MRP resist rev | MRP1 act | CYP2C19 act
CCOc1ccc2nc(-c3ccccc3)[nH]c2c1 | 12 | 26 | 0.9 | -50 | -3 | 0.7
CC(O)CN1C(=O)C(CC(=O)Nc2ccc(Cl)cc2)SC1=Nc1ccccc1 (stereo unspecified) | 67* | 72* | 0.3 | -18 | -1 | 0.3
Cc1cccc(N(C(=O)c2ccc(CN3CCOCC3)o2)C(C(=O)NC(C)(C)C)c2ccc(F)cc2)c1 (stereo unspecified) | / | / | / | 29 | 1 | /
COc1ccc(CC(C(=O)Nc2cccc(F)c2)c2nn[nH]n2)c(OC)c1 (stereo unspecified) | 32 | 29 | 0.7 | -2 | -3 | 0.7
COc1cc(CO)cc(Br)c1OCC(=O)N1CCCCC1 | -118 | 23 | 2.2* | 4 | 0 | 0.8
CSC1=C(C#N)C(c2ccccc2Cl)C2=C(N1)c1ccccc1C2=O (stereo unspecified) | 47 | 53* | 0.5 | / | -1 | 0.5
